One molecule from the supplement of paper PMC8728848 can be followed below.

Assay in all cases: glycan array binding signal (z-score within array); higher = stronger binding
Common to all, as to conditions: glycan notation: IUPAC condensed, linker removed

Assay [1] deals with Fuc(a1-2)Gal(b1-3)GalNAc(b1-4)[Neu5Ac(a2-3)]Gal(b1-4)Glc. An outline of the steps: (§1)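 Glycan array data were curated from 3228 arrays in the Consortium for Functional Glycomics database and kept only where the protein sequence was available. Glycan names were converted to IUPAC-condensed notation, and columns mapping to the same glycan were averaged. The binding signal is a within-array Z-score, averaged across arrays of the same protein sequence at different concentrations or buffers and across linkers. Negative Z-scores can be read as non-binding.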

The next assay addresses Fuc(a1-2)Gal(b1-4)Glc. In a few lines:
as §1

The target of a further assay is Fuc(a1-2)Gal(b1-4)Glc6S. In a few lines: as §1
For assay [2], the target named is Fuc(a1-2)[GalNAc(a1-3)]Gal(b1-3)GlcNAc. In a few lines: as §1
Assay [3] addresses Fuc(a1-3)[Gal(b1-4)]GlcNAc(b1-4)Gal(b1-4)[Fuc(a1-3)]GlcNAc. An outline of the steps: as §1
The next assay has as its target Gal(a1-2)Gal. In a few lines:
as §1

The target in assay [4] is Gal(a1-3)Gal(b1-4)GlcNAc(b1-3)GalNAc. In a few lines: as §1
The target of another assay is Gal(a1-4)Gal(b1-4)Glc. An outline of the steps:
as §1

Assay [5] concerns the target Gal(a1-4)Gal(b1-4)GlcNAc(b1-3)Gal(b1-4)Glc. An outline of the steps:
as §1

For assay [6], the target named is Gal(b1-3)GlcNAc(b1-3)Gal(b1-3)GlcNAc. An outline of the steps: as §1
Assay [7] deals with Gal(b1-4)GlcNAc(a1-6)Gal(b1-4)GlcNAc. In a few lines: as §1
A further assay concerns the target Gal3S(b1-3)GalNAc. In a few lines:
as §1

Another assay concerns the target Gal3S(b1-4)GlcNAc. An outline of the steps: as §1
Assay [8] has as its target Neu5Ac(a2-3)Gal(b1-3)GalNAc. An outline of the steps: as §1
In assay [9] the target is Neu5Ac(a2-3)Gal(b1-3)GalNAc(b1-4)[Neu5Ac(a2-3)]Gal(b1-4)Glc. An outline of the steps:
as §1

Assay [10] deals with Neu5Ac(a2-3)Gal(b1-3)GalNAc6S. In a few lines: as §1
The target of assay [11] is Neu5Ac(a2-3)Gal(b1-3)GlcNAc(b1-3)GalNAc. In a few lines: as §1
For assay [12], the target named is Neu5Ac(a2-3)Gal(b1-3)[Fuc(a1-4)]GlcNAc(b1-3)Gal(b1-3)[Fuc(a1-4)]GlcNAc. In a few lines: as §1
For assay [13], the target named is Neu5Ac(a2-3)Gal(b1-3)[Neu5Ac(a2-6)]GalNAc. In a few lines: as §1
The target in assay [14] is Neu5Ac(a2-3)Gal(b1-4)GlcNAc(b1-6)[Neu5Ac(a2-3)Gal(b1-3)]GalNAc. An outline of the steps: as §1
Assay [15] addresses Neu5Ac(a2-3)[Neu5Ac(a2-6)]GalNAc. An outline of the steps:
as §1

The target in a further assay is Neu5Ac(a2-6)GalNAc. An outline of the steps:
as §1

Assay [16] has as its target Neu5Ac(a2-6)GlcNAc(b1-4)GlcNAc. In a few lines: as §1
In assay [17] the target is Neu5Gc(a2-3)Gal(b1-4)[Fuc(a1-3)]GlcNAc. An outline of the steps:
as §1

This excerpt belongs to a sample that is enriched for the strongest signals.

B1: exo-alpha-sialidase (Propionibacterium acnes), Q6A7G1 (protein)
chain: GSHMSGRAPAPVAATTQPKLVTGDITSTDQSGTNLFFGKKIVRNARGAIMKVDRTWPAAVPAPLPDVRADSSTRMLLGPVVDLAVNEHPEGVFYRIPALATASNGDLLASYDLRPGSAGDAPNPNSIVQRRSRDNGRTWGPQTVIHAGTPGRRKVGYSDPSYLVDPATGRILNFHVKSYDRGFATSEVGTDPDDRHVLHAEVSTSTDNGHTWTHRDITREITSDPTTRTRFVASGQGIALLHGPHAGRLIAQMTVRNSVGQQAQSIYSDDHGITWHAGNPVGRMMDENKVVELSDGTLMLNSRDAARSGRRKVAYSQDGGLTWGPVKLVDDLIDPTNNAQIIRAYPNARAGSAKARILLFTNARNATERVNGTLSVSCDDGRTWVSHQTYMPGEVGYTTAAVQSDGALGVLWERDGIRYSTIPMGWLNSVCPLAPSGRPTSGKPTSGTSLPPTAT
As for B1, the “glycan array binding signal (z-score)” value in [1] is -0.338; with Fuc(a1-2)Gal(b1-4)Glc, -0.361; in the assay with Fuc(a1-2)Gal(b1-4)Glc6S, -0.256; in assay [2], -0.343; in assay [3], -0.311; in the assay with Gal(a1-2)Gal it was -0.331. For the same molecule, the “glycan array binding signal (z-score)” value in [4] was -0.36; in the assay with Gal(a1-4)Gal(b1-4)Glc, -0.366; in assay [5] it was -0.337; in assay [6], -0.354; in assay [7] it was -0.353; in the assay with Gal3S(b1-3)GalNAc, -0.343. Also, the “glycan array binding signal (z-score)” value was -0.268 with Gal3S(b1-4)GlcNAc; 3.6 in [8]; 6.27 in [9]; 3.54 in assay [10]; 3.71 in assay [11]; 0.022 in assay [12]. Further, the “glycan array binding signal (z-score)” value is 3.45 in assay [13]; 4.39 in [14]; 4.53 in [15]; -0.072 with Neu5Ac(a2-6)GalNAc; 3.52 in assay [16]; -0.196 in assay [17].
